Assay outcomes from PubChem.
MITF inh = blocks human microphthalmia-associated transcription factor; inhibition, % at 2.6 µM; O75030; AlphaScreen MITF homodimerization, bead proximity signal; hit rate 0.91% among 650,000; in the data active means inhibition above about 50%;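 further: 0% = vehicle wells with protein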
TEAD-YAP inh = TEAD-YAP interaction inhibition; HEK-TIYL cells, TEAD-Gal4/YAP UAS-luciferase luminescence; hit rate 1.4% among 640,000; AID 1259422; inhibition, % at 9.12 µM; in the data active means inhibition above about 32%;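 further: 0% = median of test compound wells and 100% = reference inhibitor wells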
GPR151 activ = activates the human receptor GPR151 | hit rate 1% among 650,000 | PathHunter beta-arrestin GPR151 cells, luminescence | AID 1508602 | activation, % at 11.2 µM; in the data active means activation above about 4.9%;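 further: 0% = median of compound wells and 100% = cells with positive control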
FBW7 act = activators of human E3 ligase FBW7. Q969H0. AlphaScreen FBW7–phospho-cyclin E peptide binding, activator screen. normalized activity (activation), % at 26.1 µM. hit rate 0.13% among 650,000. AID 1259310; in the data active means normalized activity above about 1.9%;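 further: purified mutant Fbw7 with reduced substrate affinity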
The depositor's hits bear a star. This is a sample that favours compounds with a hit; in the whole collection about 3.4% have one here.

SMILES	MITF inh	TEAD-YAP inh	GPR151 activ	FBW7 act
Cc1c(C(=O)OCC(C)C)[nH]c2c1C(=O)CC(c1ccco1)C2 (centres undefined)	3	49*	2	0
CCOc1ccc(-c2cc(C(=O)Nc3cc(=O)n(C)c(=O)n3C)c3ccccc3n2)cc1	-26	76*	-2	0
CCCOC(=O)c1ccc(NC(=O)c2ccc3c(c2)OCCO3)cc1	-2	41*	-1	0
Oc1c(C(c2cccnc2)N2CCOCC2)cc(Cl)c2cccnc12 (centres undefined)	42	17	0	0
CC(C)(C)c1ccc(C(=O)NCCOc2ccccc2)cc1	2	36*	-2	0
CN1CCN(C(=O)c2ccc(-c3ccc4c(c3)OCO4)nc2N2CCOCC2)CC1	4	-2	-1	0
CCCCNC(=O)C1CCN(S(=O)(=O)c2ccccc2)CC1	8	-3	0	0
O=C1OC(c2cccc(F)c2)=N/C1=C\c1ccccc1	-3	36*	-7	0
CC1CCC(NC(=O)C2CCN(S(=O)(=O)c3ccc4c(c3)CCC(=O)N4)CC2)CC1 (centres undefined)	-2	-7	0	0
Cc1ccccc1N=c1scc(-c2ccc3c(c2)NC(=O)CO3)n1Cc1ccco1	0	48*	0	0
CC(C)[C@@H](CO)Nc1ccc2ncc(-c3cccc(CO)c3)n2n1	10	43*	0	0
Cc1ccc(C(C)C)c(OCC(O)Cn2c(C)nc3ccccc32)c1 (centres undefined)	-3	50*	3	0
COC(=O)c1ccc(C)c(NS(=O)(=O)c2ccc(SC)cc2)c1	15	47*	0	1
O=[N+]([O-])c1ccc(C2=Nc3ccccc3N=C(c3ccccc3O)C2)cc1	5	1	2	0
Cc1ccc(S(=O)(=O)N2CCCC2CNC(=O)c2ccco2)cc1 (centres undefined)	9	7	0	0
CC(=O)N(C1=C(N(C)C)C(=O)c2ccccc2C1=O)c1ccc(F)c(F)c1	17	99*	-6	0
CCc1cccc(CC)c1NC(=O)C1CC(=O)N(c2ccc(F)cc2)C1 (centres undefined)	12	10	1	0
NC(=O)c1ccc(-c2cncc(C(=O)Nc3ccc(Oc4ccccc4)cc3)c2)cc1	0	2	1	0
CC(=O)N1CCOc2cc(S(=O)(=O)N3CCCCCC3)c(C)cc21	6	-8	0	0
COc1ccc(CCNc2ccnc(-c3ccc(N4CCOCC4)nc3)n2)cc1	12	-18	1	0
CNC(=O)c1ccccc1Nc1cc(Nc2ncccn2)ncc1C(F)(F)F	21	24	-1	0
Cc1ccc(NC(=O)c2sc3nc(N)c(C#N)cc3c2N)cc1F	15	-41	1	22*
Clc1cccc(-c2nc(-c3ccc(Br)cc3)c(-c3ccc(Br)cc3)[nH]2)c1	16	-1	-2	0
O=C1N/C(=C/c2ccc3c(c2)OCCO3)C(=O)N1c1ccccc1	-20	-42	4	0
COCCNC(=O)CCNC(=O)c1ccc(OC)c(OC)c1	3	14	-1	0
SMILES	MITF inh	TEAD-YAP inh	GPR151 activ	FBW7 act
NS(=O)(=O)c1ccc(CCNC(=O)CN2C(=O)c3ccccc3C2=O)cc1	-8	2	0	0
COc1cc(C(=O)Nc2ccccc2C(=O)NCCc2ccccc2)cc(OC)c1OC	-8	39*	0	0
CC(=O)Nc1ccc2nc(-c3ccc(OC(C)=O)cc3)sc2c1	-4	78*	0	0
N[C@@H]1CC[C@H](C(=O)Nc2ccc3[nH]ncc3c2)C1	10	1	-2	1
Nc1ccc2nc(-c3ccc(O)cc3)sc2c1	11	76*	-10	0
CCOC(=O)N1CCN(C(c2ccccn2)c2cc(Cl)c3cccnc3c2O)CC1 (centres undefined)	53*	-5	-2	0
Cc1ccc([N+](=O)[O-])cc1NC(=O)c1ccccc1Cl	5	3	1	0
NC(=O)c1ccc(N2CCN(S(=O)(=O)c3ccccc3)CC2)c([N+](=O)[O-])c1	3	34*	5	0
O=C(C1CC(Cc2ccc(F)cc2)=NO1)N1CCC(C(O)c2cccs2)CC1 (centres undefined)	10	-2	-1	0
CC1=C(C(=O)OC2CCCC2)C(c2ccc(Cl)c(Cl)c2)NC(=O)N1C (centres undefined)	3	9	3	0
CCOc1cc(N2CCOCC2)c(OCC)cc1NS(=O)(=O)c1ccc(F)c(F)c1	-8	35*	-2	0
C=CCNc1nc2c(c(=O)n(C)c(=O)n2C)n1CCCCCC	12	47*	0	0
NC(=O)c1ccc(Nc2cc(-c3ccccc3)ccn2)cc1	11	-78	0	1
